Laboratory results taken from PubChem BioAssay AID1259420 (Broad Institute, 2018).
Several values for one entry are separate records, joined by “and”; a condition that tells them apart may be missing. Equal values may be shown once. Among all 1,000 compounds or so, about 250 (25%) were called active. Another 31% or so got no clear call; they are omitted. These entries were drawn from the full list. Entries with a potency or affinity are not part of this list. Unmarked numbers belong to inactive results. The rule behind the calls is not given here.

Experiment: T. gondii intracellular growth, IFN-gamma absent, dose response, cell-based (AID 1259420);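 note: host cells were HeLa; final incubation lasted 72 hours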
Conditions: Toxoplasma gondii growth in host cells, no IFN-gamma

Structure (SMILES): O=C(NC1CCCC1)N1[C@@H]2CNC[C@H]1C2c1ccc(-c2cccnc2)cc1 (stereo partly specified)
- max activity (at 19.5 µM unless noted): -14.9% [at 10 µM]

Structure (SMILES): CN(C)C(=O)c1cccc(-c2ccc3c(c2)[C@H]2[C@H](CCN2C(=O)Cc2ccccc2)[C@@H](CO)N3)c1
- max activity (at 19.5 µM unless noted): -6.17% [at 10 µM]

Structure (SMILES): CN(C)C(=O)c1cccc(-c2ccc3c(c2)[C@@H]2[C@@H](CCN2C(=O)Cc2ccccc2)[C@H](CO)N3)c1
- max activity (at 19.5 µM unless noted): 13.7% [at 21 µM]

Structure (SMILES): O=C(Cc1cccnc1)N1CC(=O)N2[C@@H](CO)[C@H](c3ccc(C#CC4CCCCC4)cc3)[C@@H]2C1
- max activity (at 19.5 µM unless noted): -4.29% [at 10 µM]

Structure (SMILES): CC(C)NC(=O)N1CC(=O)N2[C@H](C1)[C@@H](c1ccc(/C=C/c3ccccc3)cc1)[C@@H]2CO
- max activity (at 19.5 µM unless noted): 11.9% [at 5 µM]

Structure (SMILES): CN(C)C(=O)c1cc2c(nc1NCC1CC1)CCN(Cc1ccccn1)CC2
- max activity (at 19.5 µM unless noted): -6.11% [at 10 µM]

Structure (SMILES): CC(C)CN(C[C@@H](O)[C@H](Cc1ccccc1)NC(=O)O[C@H]1CO[C@H]2OCC[C@H]21)S(=O)(=O)c1ccc(N)cc1
- max activity (at 19.5 µM unless noted): 6.05% [at 1.2 µM]

Structure (SMILES): O=C(C1CC1)N1C[C@@H]2N[C@H](C1)C2c1ccc(/C=C/c2ccccc2)cc1 (stereo partly specified)
- max activity (at 19.5 µM unless noted): 27.3%

Structure (SMILES): COc1ccc(-c2ccc(C3[C@@H]4CN(C(=O)c5cnccn5)C[C@H]3N4)cc2)cc1 (stereo partly specified)
- max activity (at 19.5 µM unless noted): 19.9%

Structure (SMILES): COc1ccccc1-c1ccc(C2[C@@H]3CN(C(=O)c4ccncc4)C[C@H]2N3)cc1 (stereo partly specified)
- max activity (at 19.5 µM unless noted): -11% [at 5 µM]

Structure (SMILES): Cc1csc([C@H]2C[C@H]3CCN(C(=O)c4cnccn4)C[C@@H]3O2)n1
- max activity (at 19.5 µM unless noted): -12.1%

Structure (SMILES): CC(C)CNC(=O)c1cc(-c2ccn(CC3CC3)n2)n2ccccc12
- max activity (at 19.5 µM unless noted): 21.6%

Structure (SMILES): Cc1ccc(S(=O)(=O)N2CCC3(CC2)OC(C(=O)N(C)C)Cn2ccnc23)cc1 (stereo unspecified)
- max activity (at 19.5 µM unless noted): -17%

Structure (SMILES): CN(C)C(=O)CN1C[C@@H]2CCN(C(=O)Nc3ccccc3Cl)CC[C@H]2S1(=O)=O
- max activity (at 19.5 µM unless noted): 7.52% [at 2.6 µM]

Structure (SMILES): O=C(NC1CCCC1)N1CC[C@H]2CN(Cc3cccc(Cl)c3)S(=O)(=O)[C@@H]2CC1
- max activity (at 19.5 µM unless noted): -17.4%

Structure (SMILES): CC(C)n1c(C(=O)N2CCN(c3ccncc3)CC2)cc2c1c1ccccc1n2C
- max activity (at 19.5 µM unless noted): 37.4%

Structure (SMILES): COc1ccccc1C#Cc1ccc([C@@H]2[C@H](CO)N3CCCCN(C(=O)C4CCC4)C[C@@H]23)cc1
- max activity (at 19.5 µM unless noted): 17.3%

Structure (SMILES): CS(=O)(=O)N1CCO[C@@H]2CN(C(=O)Cc3ccccn3)CC[C@H]2C1
- max activity (at 19.5 µM unless noted): -18.9% [at 1.2 µM]

Structure (SMILES): Cn1c([N+](=O)[O-])cnc1COC(N)=O
- max activity (at 19.5 µM unless noted): -13.4% [at 0.6 µM]

Structure (SMILES): N#C[C@H]1N[C@@H](CO)[C@@H]1c1ccc(C#CC2CCCCC2)cc1
- max activity (at 19.5 µM unless noted): 28% [at 21 µM]

Structure (SMILES): C=CC[C@@H]1CC=C[C@@H](C)N1C(=O)CCn1c(C)cc(C)nc1=O
- max activity (at 0.16 µM): 10.8%
- max activity (at 10 µM): -10.5%

Structure (SMILES): Oc1[nH]c2ccccc2c1N=Nc1nc(Nc2ccccc2)nc(N2CCOCC2)n1
- max activity (at 19.5 µM unless noted): -17.4% [at 5 µM]

Structure (SMILES): COc1cccc(-c2ccc3c(c2)[C@H]2[C@H](CCN2S(=O)(=O)c2ccccc2F)[C@H](CO)N3)c1
- max activity (at 19.5 µM unless noted): 10%

Structure (SMILES): O=C(c1cnccn1)N1CC(=O)N2[C@H](C1)[C@H](c1ccc(/C=C/c3ccccc3)cc1)[C@@H]2CO
- max activity (at 19.5 µM unless noted): 11.5% [at 0.16 µM]

Structure (SMILES): O=S1(=O)c2ccccc2OCC2(CCN(Cc3ccc(F)cc3)CC2)CN1CC1CC1
- max activity (at 19.5 µM unless noted): 28.5%

Structure (SMILES): COCC#Cc1ccc([C@H]2[C@H](CO)N3CCCCN(C(=O)NC4CCCC4)C[C@@H]23)cc1
- max activity (at 19.5 µM unless noted): -13.1% [at 10 µM]

Structure (SMILES): O=C(Nc1ccc2c(c1)OCO2)N1C[C@@H]2N[C@H](C1)C2c1ccc(C=Cc2ccccc2)cc1 (stereo partly specified)
- max activity (at 19.5 µM unless noted): 38% [at 10 µM]

Structure (SMILES): COc1cccc(C(=O)Nc2ccc3c(c2)C(=O)N(C)[C@H]2CC[C@@H](CC(=O)N[C@@H](C)c4ccccc4)O[C@H]2CO3)c1
- max activity (at 19.5 µM unless noted): 8.03% [at 0.3 µM]

Structure (SMILES): CN1C(=O)c2cc(NC(=O)c3cccc(F)c3)ccc2OC[C@@H]2O[C@H](CC(=O)NCC3CCCCC3)CC[C@@H]21
- max activity (at 19.5 µM unless noted): -23.6% [at 10 µM]

Structure (SMILES): CN1C(=O)c2cc(NC(=O)c3cccc(F)c3)ccc2OC[C@H]2O[C@@H](CC(=O)NCC3CCCCC3)CC[C@@H]21
- max activity (at 19.5 µM unless noted): -18% [at 2.6 µM]

Structure (SMILES): CN1C(=O)c2cc(NC(=O)c3cccc(F)c3)ccc2OC[C@H]2O[C@@H](CC(=O)NCC3CCCCC3)CC[C@H]21
- max activity (at 0.16 µM): 4.44%
- max activity (at 5 µM): -19.3%
- max activity (at 19.5 µM): -5.09%

Structure (SMILES): CN1C(=O)c2cc(NC(=O)c3cccc(F)c3)ccc2OC[C@@H]2O[C@@H](CC(=O)NCC3CCCCC3)CC[C@@H]21
- max activity (at 19.5 µM unless noted): -20.9% [at 2.6 µM]

Structure (SMILES): CC(C)c1cccc(NC(=O)C[C@H]2CC[C@H]3[C@@H](COc4ccc(NS(=O)(=O)c5ccccc5Cl)cc4C(=O)N3C)O2)c1
- max activity (at 19.5 µM unless noted): -22.8% [at 10 µM]

Structure (SMILES): Cc1ccccc1S(=O)(=O)N1CCCCN2[C@H](CO)[C@H](c3ccc(C#CCN(C)C)cc3)[C@@H]2C1
- max activity (at 19.5 µM unless noted): -9.35% [at 10 µM]

Structure (SMILES): Cc1ccccc1-c1ccc(C2[C@@H]3CN(C(=O)C4CCOCC4)C[C@H]2N3)cc1 (stereo partly specified)
- max activity (at 0.6 µM): -10.3%
- max activity (at 5 µM): -5.78%

Structure (SMILES): C1=C(c2ccccc2)CC(c2ccccc2)=NN=C1c1ccccc1
- max activity (at 19.5 µM unless noted): -9.17% [at 10 µM]

Structure (SMILES): COc1cccc(S(=O)(=O)N2CCCCN3[C@H](CO)[C@@H](c4ccc(C#CCC(C)C)cc4)[C@@H]3C2)c1
- max activity (at 19.5 µM unless noted): -24.9% [at 0.038 µM]

Structure (SMILES): O=S(=O)(c1ccccc1)N1CCCCN2[C@H](C1)[C@@H](c1ccc(C#CC3CCCC3)cc1)[C@@H]2CO
- max activity (at 19.5 µM unless noted): 22.5%

Structure (SMILES): COc1cccc(S(=O)(=O)N2CCCCN3[C@H](CO)[C@H](c4ccc(C#CCC(C)C)cc4)[C@@H]3C2)c1
- max activity (at 0.038 µM): -25.2%
- max activity (at 19.5 µM): -36.4%

Structure (SMILES): O=S(=O)(c1ccccc1)N1CCCCN2[C@@H](CO)[C@@H](c3ccc(C#CC4CCCC4)cc3)[C@@H]2C1
- max activity (at 19.5 µM unless noted): 18.8% [at 10 µM]

Structure (SMILES): COc1cccc(S(=O)(=O)N2CCCCN3[C@H](C2)[C@@H](c2ccc(C#CCC(C)C)cc2)[C@@H]3CO)c1
- max activity (at 19.5 µM unless noted): -34.5% and -29.4%

Structure (SMILES): O=S(=O)(c1ccccc1)N1CCCCN2[C@H](CO)[C@@H](c3ccc(C#CC4CCCC4)cc3)[C@@H]2C1
- max activity (at 19.5 µM unless noted): 39.2%

Structure (SMILES): COc1cccc(S(=O)(=O)N2CCCCN3[C@@H](CO)[C@H](c4ccc(C#CCC(C)C)cc4)[C@@H]3C2)c1
- max activity (at 19.5 µM unless noted): -27.2% [at 0.3 µM]

Structure (SMILES): CNCCCC12CCC(c3ccccc31)c1ccccc12
- max activity (at 19.5 µM unless noted): 17.3%

Structure (SMILES): CCC(=O)N1CC(=O)N2[C@H](C1)[C@H](c1ccc(C#CCC(C)C)cc1)[C@@H]2CO
- max activity (at 19.5 µM unless noted): -9.55% [at 5 µM]

Structure (SMILES): O=C(NC1CCCC1)N1CC(=O)N2[C@H](CO)[C@H](c3ccc(C4=CCCCC4)cc3)[C@@H]2C1
- max activity (at 19.5 µM unless noted): 10.5% [at 0.6 µM]

Structure (SMILES): CS(=O)(=O)N1CC(=O)N2[C@H](CO)[C@@H](c3ccc(C#CCC4CCCC4)cc3)[C@H]2C1
- max activity (at 19.5 µM unless noted): 17.7% [at 21 µM]

Structure (SMILES): COC(=O)C[C@H]1CC[C@@H]2[C@@H](COc3ccc(NC(=O)Nc4cccc(C#N)c4)cc3C(=O)N2C)O1
- max activity (at 19.5 µM unless noted): 32.3% and 6.8%

Structure (SMILES): CC=Cc1ccc2n(c1=O)C[C@H]1[C@H](CO)[C@@H](C(=O)Nc3ccc(-c4ccccc4)cc3)[C@@H]2N1C(=O)CC (mixture of isomers)
- max activity (at 19.5 µM unless noted): -8.34%

Structure (SMILES): CC(=O)NC1=NN(C(C)=O)C(C)(c2ccccc2)S1 (stereo unspecified)
- max activity (at 19.5 µM unless noted): 5.61% [at 0.16 µM]

Structure (SMILES): COc1ccccc1C#Cc1ccc([C@H]2[C@H](CO)N3CCCCN(C(=O)C4CCC4)C[C@@H]23)cc1
- max activity (at 10 µM): 11.5%
- max activity (at 19.5 µM): -7.69%

Structure (SMILES): CN(C)CCNC(=O)c1ccc2onc(-c3coc(C4CC4)n3)c2c1
- max activity (at 19.5 µM unless noted): 24.6%

Structure (SMILES): COc1ccccc1Cn1ncc2c1CCCC2NC(=O)c1cc(-c2cccs2)no1 (stereo unspecified)
- max activity (at 19.5 µM unless noted): 11.7% [at 1.2 µM]

Structure (SMILES): O=C(C1CCOCC1)N1CC(=O)N2[C@H](C1)[C@@H](c1ccc(/C=C/c3ccccc3)cc1)[C@@H]2CO
- max activity (at 19.5 µM unless noted): 10.5% [at 0.6 µM]

Structure (SMILES): O=C(C1CCC1)N1CC(=O)N2[C@H](CO)[C@H](c3ccc(Br)cc3)[C@H]2C1
- max activity (at 19.5 µM unless noted): -11.4% [at 10 µM]

Structure (SMILES): Cc1nc(Cn2cnc(-c3nc(C(=O)NCc4cc(F)cc(F)c4)c4ccccn34)c2)cs1
- max activity (at 19.5 µM unless noted): 15.4%

Structure (SMILES): COC(=O)c1sccc1S(=O)(=O)N[C@@H]1CC[C@@H](N)C1
- max activity (at 19.5 µM unless noted): -5.2%

Structure (SMILES): CN(c1ccccc1)c1ccc2ccc(C(=O)N3CCCC3)cn12
- max activity (at 19.5 µM unless noted): -21% [at 0.16 µM]

Structure (SMILES): O=C(c1ccc(F)cc1)N1c2ccccc2Sc2ccc(C(F)(F)F)cc21
- max activity (at 19.5 µM unless noted): 12.1% [at 10 µM]

Structure (SMILES): O=C(NC1CCCC1)N1CCCCN2[C@@H](CO)[C@@H](c3ccc(-c4cccnc4)cc3)[C@@H]2C1
- max activity (at 19.5 µM unless noted): -13.7% [at 2.6 µM]

Structure (SMILES): CCc1ccc(S(=O)(=O)N2CCC3(CCC(C(=O)N4CCCC4)O3)CC2)cc1 (stereo unspecified)
- max activity (at 19.5 µM unless noted): -11.2% [at 1.2 µM]

Structure (SMILES): CN1C(=O)c2cc(NC(=O)Cc3cccs3)ccc2OC[C@@H]2O[C@H](CC(=O)NCC3CCCCC3)CC[C@@H]21
- max activity (at 19.5 µM unless noted): 9.14% [at 0.6 µM]

Structure (SMILES): COc1cccc(C(=O)Nc2ccc3c(c2)C(=O)N(C)[C@@H]2CC[C@H](CC(=O)N[C@H](C)c4ccccc4)O[C@@H]2CO3)c1
- max activity (at 19.5 µM unless noted): -19.3% [at 1.2 µM]

Structure (SMILES): CN1C(=O)c2cc(NC(=O)Cc3cccs3)ccc2OC[C@@H]2O[C@H](CC(=O)N[C@H]3CCN(Cc4ccccc4)C3)CC[C@@H]21
- max activity (at 19.5 µM unless noted): 35.3% and 9.67%

Structure (SMILES): CN1C(=O)c2cc(NC(=O)Cc3cccs3)ccc2OC[C@@H]2O[C@H](CC(=O)N[C@@H]3CCN(Cc4ccccc4)C3)CC[C@@H]21
- max activity (at 19.5 µM unless noted): 32%
